From PubChem BioAssay
ALOX12 inh: inhibitors of human 12S-lipoxygenase ALOX12 | AID 1671190 | Potency, µM (titrated, usually from 108 µM), for the others: at the top dose activity change, negative = inhibition, actives largely listed as inhibitors | P18054 | 580,000 tested, 1.1% active | purified 12hLO, xylenol orange hydroperoxide absorbance; note: potency is the fitted concentration of half-maximal effect; % is set by controls: 0 for no effect and ±100 for the full control effect
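Purified human 12hLO (150 nM final) in 25 mM Hepes, 0.01% Triton X-100, pH 7.0 was preincubated 15 min at room temperature with compound. Then 40 uM arachidonic acid was added, 30 min. Hydroperoxide was read by Fe-XO absorbance ratio 573/405 nm.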
Vif-APOBEC3G blk: Vif-A3G binding inhibition; Q9HC16; HeLa A3G-eYFP + Vif (tagged APOBEC3G with the HIV-1 protein that degrades it), YFP fluorescence, overnight; Potency, µM (highest dose often 46.1 µM), for inactives: top-dose activity, negative = active, most hits filed as inhibitors; 410,000 tested, 0.076% active; AID 602310; note: potency is the fitted concentration of half-maximal effect; % is set by controls: 0 for no effect and ±100 for the full control effect; nearly all actives have a fitted effect of over 60% in size
Target sequence (Q9HC16 whole entry, looked up): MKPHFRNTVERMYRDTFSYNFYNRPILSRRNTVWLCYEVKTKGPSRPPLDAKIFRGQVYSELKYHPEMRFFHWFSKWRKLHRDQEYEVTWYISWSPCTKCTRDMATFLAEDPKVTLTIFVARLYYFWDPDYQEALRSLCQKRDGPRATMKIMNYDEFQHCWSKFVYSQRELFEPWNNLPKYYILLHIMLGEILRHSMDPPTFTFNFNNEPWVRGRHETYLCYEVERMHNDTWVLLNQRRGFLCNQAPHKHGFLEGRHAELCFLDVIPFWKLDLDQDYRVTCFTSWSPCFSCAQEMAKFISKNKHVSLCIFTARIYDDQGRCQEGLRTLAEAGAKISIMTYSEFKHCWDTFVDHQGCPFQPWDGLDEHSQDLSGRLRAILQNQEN
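Read-out is eYFP fluorescence (Ex 488/Em 500-530) from Vif-expressing HeLa A3G-eYFP cells; more signal means A3G escaped Vif-mediated degradation. Cells plated overnight, compound pinned in, incubated overnight at 37 deg C.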
TRPML1 ag: human mucolipin-1 channel agonism; Q9GZU1; TRPML1-expressing cells, Ca2+ dye fluorescence, FDSS; activation, % (test concentration not listed); 410,000 tested, 0.12% active; AID 624414; in the data active = activation above about 50%; inconclusive = mostly about 30% to 49%; note: 0% is about no effect
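Tet-induced TRPML1-DL cells, 1,500 per well, cultured overnight, were loaded with a no-wash Ca2+ dye for 45–90 min. Calcium fluorescence was recorded on the FDSS for 110 s after compound addition, before the EC80 agonist (4 uM 54-4) was added.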
Vif-APOBEC3F blk: Vif-A3F binding inhibition; Potency, µM (series often up to 46.1 µM), inactives show top-dose activity, negative = active; HeLa A3F-eYFP + Vif (tagged APOBEC3F with the HIV-1 protein that degrades it), YFP fluorescence increase; 390,000 tested, 0.2% active; note: potency is the fitted concentration of half-maximal effect; % of control where 0% means no effect; nearly all actives have a fitted effect of over 65% in size
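Fluorescence increase (Ex 488/Em 500-530) after overnight compound treatment at 37 deg C flags inhibition of Vif-driven A3F-eYFP loss in stable HeLa A3F-eYFP/Vif cells seeded overnight beforehand.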
GRP78 ERSR act: inducers of ER stress response in human glioma cells; U87-MG GRP78 promoter luciferase reporter, 16 h; Potency, µM, without a hit: at the top dose activation, hits mostly activators; 420,000 tested, 0.02% active; AID 602332; note: potency is the fitted concentration of half-maximal effect; series mostly up to about 76 µM; % of control where 0% means no effect; nearly all actives have a fitted effect of over 35% in size
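Stably transfected U87-MG human glioma cells carrying a GRP78-based luminescent sensor were seeded at 1000 cells/well, pin-dosed with compounds and incubated 16 h. Luciferase reagent was then added, and end-point luminescence was read after 10 min at room temperature.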
TRPML1 blocker: blocks the human TRPML1 channel; Q9GZU1; TRPML1-inducible cells, Ca2+ dye fluorescence, FDSS; active compounds read low; inhibition of EC80 agonist-evoked calcium signal; activity change, negative = inhibition, % (no concentration beside the values); 390,000 tested, 0.02% active; AID 624415; in the data active = activity change below about -50%; inconclusive = between about -30% and that limit;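 note: stimulus is agonist 54-4 at its EC80 concentration; % is set by controls: 0 for no effect and ±100 for the full control effect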
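Calcium fluorescence in TRPML1-DL cells induced overnight with Tet: a 110 s read after compound pin addition, then a 110 s antagonist read after challenge with 54-4 at 4 uM final (EC80).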
* marks the source's active call; other numbers are inactive results; ? = inconclusive; · = no result shown; ! = not active in a repeat; [ ] = another dose, or the depositor's remark. Compounds with a hit are over-represented: about 1.3% of the library has one in this group of screens. Unless noted, calls come from the whole dose curve; as a rule, active = well fitted curve in the direction sought with a large enough effect; inconclusive = small, poorly fitted or top-dose-only effect, or another doubt; inactive = no such curve, though single readings can be large; an effect the other way counts as inactive or inconclusive.

SMILES | ALOX12 inh | Vif-APOBEC3G blk | TRPML1 ag | Vif-APOBEC3F blk | GRP78 ERSR act | TRPML1 blocker
CC(C)c1nnc2sc(-c3c[nH]c4ccccc34)nn12 | 7% | · | · | · | · | ·
CCc1c(O)nc(SC2CC(=O)N(c3ccccc3)C2=O)[nH]c1=O (stereo not drawn) | 10µM* | 0% | 0 | 1% | -5% | -12
Cc1cc(C)c(S(=O)(=O)/N=C2/C=C(Sc3ncn[nH]3)C(=O)c3ccccc32)cc1C | ? | ? | 1 | 7.1µM* | -16% | 39
O=S(=O)(c1ccc(-c2nc(-c3ccccc3)no2)o1)N1CCOCC1 | 1% | · | · | · | · | ·
CC(C)NC(=O)C(C)N1CCN(S(=O)(=O)c2ccc3ccccc3c2)CC1 (stereo not drawn) | 1.4µM* | 1% | 0 | 8% | -3% | 4
COC(=O)C1=CC(=O)C=C(OC)[C@@]12Oc1cc(C)cc(OC)c1C2=O | 4.5µM* | · | · | · | · | ·
CC(C)(C)c1cc(N)c(O)c(Cl)c1 | 18µM* | · | · | · | · | ·
COc1ccc2cc(CN(C)C(=O)CNC(=O)c3ccc(Cl)cc3)ccc2c1 | -18% | · | · | · | · | ·
COc1cc(/C=N/n2c(-c3ccccc3)n[nH]c2=S)ccc1O | ? | 0% | 0 | 0% | -2% | -7
CNc1ncncc1-c1ccc(C(=O)N(C)C)cc1 | 32µM* | · | · | · | 0% | ·
O=C(Nc1ccon1)c1sc2cccc(Br)c2c1Cl | -5% | · | · | · | · | ·
O=c1oc2cc(O)ccc2c(O)c1-c1ccccc1 | -6% | · | · | · | · | ·
COc1ccc(C(=O)NC(=S)Nc2ccc(S(=O)(=O)Nc3cc(OC)ncn3)cc2)cc1 | 10µM* | -11% | 1 | -2% | 0% | 11
CCn1c2ccccc2c2cc(CN3CCN(Cc4ccccc4C)CC3)ccc21 | -31% | -2% | 1 | ? | -5% | 5
COc1ccccc1C1CCN(Cc2ccc3ccccc3c2)CC1 | 14µM* | 1% | 1 | ? | -7% | 96
S=C(Nc1ccccc1)Nc1nc2ccccc2n1CCOc1ccc(Br)cc1 | 28µM* | 0% | 0 | 1% | -2% | 16
N#CC1=C2SCN(Cc3ccccc3)CN2C(=O)CC1c1ccc2c(c1)OCO2 (stereo not drawn) | 40µM* | 2% | 2 | -6% | -4% | -2
O=C(CCSC1=NCCCN1)c1ccc(F)cc1 | 45µM* | 1% | 0 | -1% | -6% | 2
N#CC1(Br)C(=N)c2ccccc2CC12CCCCC2 (stereo not drawn) | 0.56µM* | · | · | · | · | ·
CCN(/C=N/c1sc2c(c1C#N)CCCCC2)CC | 45µM* | -2% | 2 | 1% | 5% | -6
CCS(=O)(=O)NCC1(COc2ccc(S(C)(=O)=O)cc2)C[C@@H](O)[C@@H](O)C1 (stereo partly drawn) | 13µM* | · | · | · | · | ·
Cc1cc(NC(=O)COC(=O)C2(c3cccc(F)c3)CCCC2)no1 | -1% | · | · | · | · | ·
CC(C)Nc1nc(NC(N)=S)nc(NC(C)(C)C)n1 | 45µM* | 0% | 1 | -18% | -8% | -3
CCN(Cc1ccccc1)c1ccc(/C=N/N=C(N)N)cc1 | ? | -8% | -1 | -8% | -9% | -5
COc1ccc(S(=O)(=O)NCC(=O)O)cc1OC | 57% | · | · | · | · | ·
SMILES | ALOX12 inh | Vif-APOBEC3G blk | TRPML1 ag | Vif-APOBEC3F blk | GRP78 ERSR act | TRPML1 blocker
Cc1[nH]ccc(=O)c1OCC(=O)Nc1ccncc1 | 10% | · | · | · | · | ·
CCNC(=O)NC(=O)C(c1ccccc1)N(C)Cc1ccc2ccccc2c1 (stereo not drawn) | -4% | · | · | · | · | ·
COc1ccc2c(C)cc(SCC#N)nc2c1 | 1% | ? | 2 | 22µM* | -3% | -11
NC(=O)c1ccc(-n2nnnc2SCC(=O)c2ccc(O)c(O)c2)cc1 | ? | -2% | 4 | -3% | -2% | -10
CC(=O)Nc1ccc(CN2CCn3c(nnc3C3CCNCC3)C2)cc1 | 11µM* | · | · | · | · | ·
COc1ccc(OC)c(/C(C)=N/O)c1 | 37% | · | · | · | · | ·
CC(C)C(=O)N/N=C/c1ccco1 | -2% | · | · | · | · | ·
